Bioassay records (PubChem BioAssay)
A selection: hits, their analogues and other compounds. The true share with any hit is near 6%.
ERK AVP block = vasopressin-driven ERK pathway inhibition | HEK293-V1b, vasopressin-stimulated pERK AlphaScreen | Potency, µM (doses to about 57.5 µM), without a hit: at the top dose activity, negative = inhibition, hits mostly inhibitors | 72,000 compounds, 0.99% hits | AID 995; further: on the % scale 0 is the no-effect control and ±100 the full control effect; nearly all actives have a fitted effect of over 55% in size
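qHTS, compounds titrated on V1b-expressing HEK293 cells. Preincubation 30 min at 37C, vasopressin 25 nM for 5 min, lysis 10 min, bead incubation 5 hr at room temperature.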
CRE-bla Fsk = modulators of forskolin-stimulated CRE signaling in CHO cells; CHO CRE-bla reporter (cAMP response element driving beta-lactamase), forskolin EC10, beta-lactamase ratio; Potency, µM (doses to about 38.2 µM), for inactives: at the top dose activity change, negative = inhibition, usual class: activators; 71,000 compounds, 2.5% hits; active means well fitted activation curve with a large enough effect in the signal ratio, with a control signal flat, not every such curve was filed as active; inconclusive means small, poorly fitted or top-dose-only effect, or effect the other way, or a change in a side signal; the % refers to the signal ratio; further: % of control where 0% means no effect
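AC50 values, positive or negative, reflect shifts in EC10 NKH 477-induced CRE-bla reporter activity in CHO cells. Incubation lasted 3 h at 37 °C before CCF4 substrate (2 h, room temperature) and ratiometric 460/530 nm reading.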
HEK293 cAMP cs = counter-screen for TSHR agonists: cAMP increase in parental HEK293; parental HEK293 CNG cAMP sensor, membrane potential fluorescence; Potency, µM (top dose mostly 57.1 µM), inactives show at the highest dose activation, most hits filed as activators; 73,000 compounds, 2.5% hits; AID 938; further: % of control where 0% means no effect; nearly all actives have a fitted effect of over 55% in size
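Counterscreen for endogenous-receptor signalling: CNG-channel HEK 293 cells report cAMP rise by membrane depolarization. After 60 min dye equilibration with 100 uM RO 20-1724, compounds incubated 30 min before bottom-read fluorescence at 590 nm.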
TSHR ag = agonists of human thyroid stimulating hormone receptor. Potency, µM (titrated, usually from 57.1 µM), inactives show at the highest dose activation, most hits filed as activators. P16473. AID 926. 73,000 compounds, 0.48% hits. HEK293-CNG-TSHR cells (CNG channel as cAMP sensor), membrane potential dye, cAMP; active means well fitted activation curve with a large enough effect in the main read-out, with a control signal flat, not every such curve was filed as active; inconclusive means small, poorly fitted or top-dose-only effect, or a change in a side signal; inactive means no such curve, though single readings can be large or run the other way; % of control where 0% means no effect;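 further: the control signal comes from parental cells without the receptor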
Target sequence (P16473 whole entry, looked up): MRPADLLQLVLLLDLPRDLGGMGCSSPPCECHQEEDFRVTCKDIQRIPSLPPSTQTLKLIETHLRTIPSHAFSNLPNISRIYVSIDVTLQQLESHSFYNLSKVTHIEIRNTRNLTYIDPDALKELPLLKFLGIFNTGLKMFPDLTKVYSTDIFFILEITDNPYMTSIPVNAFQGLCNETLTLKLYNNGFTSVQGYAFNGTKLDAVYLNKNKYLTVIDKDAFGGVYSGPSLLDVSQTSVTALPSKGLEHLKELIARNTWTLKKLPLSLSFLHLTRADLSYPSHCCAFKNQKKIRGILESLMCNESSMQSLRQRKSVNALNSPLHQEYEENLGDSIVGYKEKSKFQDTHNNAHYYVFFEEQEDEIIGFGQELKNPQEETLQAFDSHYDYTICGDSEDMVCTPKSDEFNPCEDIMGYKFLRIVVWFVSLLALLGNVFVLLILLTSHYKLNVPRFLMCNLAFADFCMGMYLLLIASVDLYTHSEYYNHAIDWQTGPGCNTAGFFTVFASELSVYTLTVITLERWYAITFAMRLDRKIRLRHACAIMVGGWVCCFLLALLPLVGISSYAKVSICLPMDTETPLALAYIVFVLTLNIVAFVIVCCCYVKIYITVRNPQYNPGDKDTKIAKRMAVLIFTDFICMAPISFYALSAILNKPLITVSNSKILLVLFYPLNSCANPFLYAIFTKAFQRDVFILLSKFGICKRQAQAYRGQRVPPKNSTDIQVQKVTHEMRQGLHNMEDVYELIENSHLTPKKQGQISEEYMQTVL
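cAMP rise detected as CNG-channel membrane depolarization by fluorescent dye (emission 590 nm), 30 min after compound, following 60 min dye loading containing 100 uM RO 20-1724 at room temperature. Cells: TSHR/CNG HEK 293, with parental CNG HEK 293 as control.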
Starred values were filed as active, the others as inactive; ? = inconclusive; nt = no result shown; [ ] = remark or other dose. Unless noted, the call rests on the fitted dose curve; in most records, active means well fitted curve in the direction sought with a large enough effect; inconclusive means small, poorly fitted or top-dose-only effect, or another doubt; inactive means no such curve, though single readings can be large; an effect the other way counts as inactive or inconclusive. Potency means the concentration at half of the fitted maximal effect.

SMILES	ERK AVP block	CRE-bla Fsk	HEK293 cAMP cs	TSHR ag
C[C@@]12CC[C@@H]3[C@@H](CC[C@H]4C[C@@H](O)CC[C@]43C)[C@H]1CC[C@@H]2c1cc(C(F)(F)F)n[nH]1	38%[11.5 µM]	-5%[7.6 µM]	0%[11.4 µM]	9%[11.4 µM]
OCCNc1ncnc2c1ncn2[C@@H]1O[C@@H](CO)[C@H](O)[C@@H]1O	3%[11.5 µM]	3%[7.6 µM]	-9%[11.4 µM]	5%[11.4 µM]
O=C(NCc1ccccn1)[C@H]1C[C@@H]1[C@H](NP(=O)(c1ccccc1)c1ccccc1)c1ccccc1	-6%	-6%	27%	14%
O=C(O)c1ccccc1NS(=O)(=O)c1cccc2ccccc12	nt	nt	-8%	5%
CCCCNC(=O)c1cc2c(=O)n3cccc(C)c3nc2n(Cc2ccccc2)c1=N	3%	2.5µM*	-78%	?
COCCn1c(=O)c(C)nc2cncnc21	?	11%	9%	10%
NCC1O[C@@H](OC2C(N)CC(N)C(O)C2O[C@@H]2OC(CO)C(O)C2O)C(N)C(O)C1O (some centres undefined)	23%	nt	nt	nt
N#CC1=C(SCC(=O)c2cc3ccccc3oc2=O)NC(=O)C(C#N)C12CCCC2 (centres undefined)	25µM*	-30%	-6%	6%
CCC(C)OC(=O)C1=C(C)NC(=O)NC1c1ccc(F)cc1 (centres undefined)	-2%	?	3%	3%
O=C(CSc1nnc(-c2ccncc2)n1Cc1ccco1)c1ccc(Cl)cc1	-10%	-8%	?	?
CCC(c1nnnn1Cc1ccc2c(c1)OCO2)N1CCN(c2ccc(F)cc2)CC1 (centres undefined)	6%	4%	16µM*	?
CCn1c(SCC(=O)c2ccc(C)cc2)nnc1-c1ccoc1C	16%	0%	34%	13%
CN(Cc1ccccc1)c1nc2c(c(=O)[nH]c(=O)n2C)n1Cc1ccccc1	?	?	23%	6%
FC(F)(F)c1cc(NC(=S)N2c3ccccc3-n3cccc3[C@H]2c2cccnc2)cc(C(F)(F)F)c1	-13%[11.5 µM]	?	3%[11.4 µM]	4%[11.4 µM]
COc1ccc(Cl)cc1NC(=O)CN(C(=O)c1ccco1)C1CCCCC1	12%	-9%	4µM*	?
O=S(=O)(c1cccs1)N1CN(CC2CCCO2)c2nc3ccccc3nc21 (centres undefined)	-12%	?	19%	25µM*
CCOC(=O)c1c(NC(=O)c2nn(CC)cc2Br)sc(C)c1C	-12%	3.2µM*	11%	8%
CC1=CC(C#N)(C#N)C(C#N)(C#N)C(c2ccccc2)N1 (centres undefined)	-10%	1%	8%	0%
Cc1ccc(Cl)cc1N1CCN(Cc2nnnn2Cc2ccco2)CC1	31%	4%	7.9µM*	?
CCOC(=O)CCN1C(=O)[C@H]2[C@H]3[C@H](O)[C@H](O)C/C(=N/OCc4ccccc4)[C@H]3CC[C@@H]2C1=O	6%[11.5 µM]	nt	8%[11.4 µM]	8%[11.4 µM]
NC(=O)c1sc2nc(N3CCCCC3)c3c(c2c1N)CCCC3	-22%	1.3µM*	-3%[11.4 µM]	-15%[11.4 µM]
C#CCSc1nc(-c2cccs2)ccc1C#N	17%	7.9µM*	?	?
C=C1CC[C@@H]2[C@](C)(CC[C@@H](O)[C@]2(C)CO)[C@@H]1C/C=C1/C(=O)OC[C@H]1O	nt	?	1%	5%
CCCCOC(=O)CSc1nc2c(cc1C#N)C(=O)CC(C)(C)C2	36%	5%	20µM*	?
C[C@@H]1C=C[C@](Cc2ccccc2)(C(=O)NCCCNc2ncc(C(F)(F)F)cc2Cl)N1C(=O)c1ccccc1	-8%	?	25µM*	?
SMILES	ERK AVP block	CRE-bla Fsk	HEK293 cAMP cs	TSHR ag
COc1cc(Cn2c(N)c(C#N)c3nc4ccccc4nc32)cc(OC)c1	-23%	13µM*	-17%	-17%
O=C(Oc1ccccc1)N1CCC[C@@]2(CCN(c3ccncc3)C2)C1	2%	13%	?	?
CS(=O)(=O)c1ccc(Cn2c3c(c4cc(F)cc(F)c42)CCC[C@H]3CC(=O)O)cc1	?	-4%	13%	-9%
CCC(C)(C)n1nnnc1C(c1cc2ccc(C)cc2[nH]c1=O)N(Cc1cccnc1)Cc1ccco1 (centres undefined)	20%	8%	14%	2%[11.4 µM]
O=C1c2ccccc2C(Nc2ccc3c(c2)OCO3)N1Cc1ccco1 (centres undefined)	25µM*	5%	15%	11%
Brc1cccc(-c2nnc(-c3ccccc3)o2)c1	7%	9%	?	?
COc1ccc(-c2nnc(SCC#CCO)o2)cc1OC	?	?	6%	5%
Cc1cc(C)nc(NC(=NCCc2c[nH]c3ccccc23)NC(=O)c2ccco2)n1	-18%	?	21%	5µM*
Cc1cccc(-n2nnnc2SCC(=O)NCCN2C(=O)CSC2=O)c1	-7%	-9%	3%	0%
O=[N+]([O-])c1ccc(Cl)c(CNc2ncnc3c2ncn3[C@@H]2CCCCO2)c1	6%[11.5 µM]	-8%[7.6 µM]	0%[11.4 µM]	0%[11.4 µM]
CN1CCN(S(=O)(=O)c2ccc(SCCOc3ccccc3)nc2)CC1	25µM*	-7%	3%	6%
Cc1ccc2c(Cl)cc(Cl)c(OCc3c(C)noc3C)c2n1	16%	?	16µM*	?
N#Cc1ccccc1-c1ccc2ncnc(NCCN3CCOCC3)c2c1	-29%	?	-4%	8%
Cc1ccc(-n2ncc3c(=O)[nH]c(SCC(=O)N4CCCc5ccccc54)nc32)cc1	36%	?	40µM*	?
CCC1CCCCN1C(=O)COC(=O)c1cc2ccccc2cc1O (centres undefined)	5%	?	32µM*	?
Cc1noc(C)c1-c1nccc(N2CCNCC2)n1	-23%	?	-6%	9%
CC(C)(CNC(=O)c1cccs1)CNC(=O)c1cccs1	-30%	-4%	32µM*	?
CC(C)Nc1nc(NC(C)C)nc(N(C)C#N)n1	-6%	13µM*	2%	6%
[O-][n+]1onc2c1CCC1N(O)C(c3ccccc3)CC21O (centres undefined)	-6%	3.2µM*	4%	8%
Cc1c2c(nc3c(C(=O)NC4CC4)cnn13)CCCC2	-15%	13µM*	4%	nt
CS(=O)(=O)N1CCCC(C(=O)NCc2ccccc2Cl)C1 (centres undefined)	1%	8%	2%	-1%
CCOc1ccc(NC(=O)Cn2nnc(-c3ccccc3NC(=O)CC)n2)cc1	13%	5%	-5%	-2%
COc1cc(-c2nnc(COc3ccc4ccccc4c3)o2)cc(OC)c1OC	?	0.13µM*	?	?
COc1cc(C(=O)Nc2cc(-c3ccccc3)[nH]n2)cc(OC)c1OC	?	0.79µM*	-5%[11.4 µM]	-12%[11.4 µM]
COc1ccc(-n2nc(C(=O)NCc3ccco3)c3c4ccccc4n(C)c3c2=O)cc1	4%	?	10µM*	?
O=C(c1cc(C(F)(F)F)cc(C(F)(F)F)c1)N1CCC2(CC1)CCN(c1ccccn1)CC2	-25%	4%	16µM*	?
O=C(CN1C(=O)COc2ccccc21)N(Cc1cccnc1)Cc1cccc(F)c1	-26%	-8%	16µM*	?
